Reference: ChEMBL document CHEMBL4513141, “CO-ADD screening of NIH (USA) - Clinical Collection” (2021)
Entries with a potency or affinity are not part of this list.

How the values were obtained:
Staphylococcus aureus = details: Concentration 20 uM; ASSAY_TEST Inhibition of Bacterial Growth; detection method Absorption (OD600); MEDIA CAMHB; plate type 384well; NBS; CORNING #3640; time 18 hr
Escherichia coli = details: Concentration 20 uM; ASSAY_TEST Inhibition of Bacterial Growth; detection method Absorption (OD600); MEDIA CAMHB; plate type 384well; NBS; CORNING #3640; time 18 hr

| Structure (SMILES) | Inhibition (Staphylococcus aureus) [%] | Inhibition (Escherichia coli) [%] |
| --- | --- | --- |
| CC(=O)S[C@@H]1CC2=CC(=O)CC[C@]2(C)[C@H]2CC[C@@]3(C)[C@@H](CC[C@@]34CCC(=O)O4)[C@H]12 [SPIRONOLACTONE] | 18.37 | 5.07 |
| CC1=Nc2ccc(Cl)cc2S(=O)(=O)N1 [DIAZOXIDE] | 9.13 | 5.75 |
| O=c1cnn([C@@H]2O[C@H](CO)[C@@H](O)[C@H]2O)c(=O)[nH]1 [6-AZAURIDINE] | -22.3 | 4.59 |
| COC(=O)C1=C(C)NC(C)=C(C(=O)OC(C)C)C1c1cccc2nonc12 (centres undefined) [ISRADIPINE] | 14.31 | -0.09 |
| CC1Cc2ccccc2N1NC(=O)c1ccc(Cl)c(S(N)(=O)=O)c1 (centres undefined) [INDAPAMIDE] | 5.44 | -0.79 |
| CC1CC2C3CCC4=CC(=O)C=CC4(C)[C@@]3(Cl)C(O)CC2(C)C1(O)C(=O)CO (some centres undefined) | 12.42 | 5.77 |
| CC(=O)[C@@]1(O)CC[C@H]2[C@@H]3C[C@H](C)C4=CC(=O)CC[C@]4(C)[C@H]3CC[C@@]21C | 8.66 | -5.84 |
| CC(CN1c2ccccc2Sc2ccccc21)N(C)C.Cl (centres undefined) [PROMETHAZINE HYDROCHLORIDE] | 15.79 | 1.25 |
| CC[C@H](C)C(=O)O[C@H]1C[C@H](O)C=C2C=C[C@H](C)[C@H](CC[C@@H](O)C[C@@H](O)CC(=O)[O-])[C@H]21.[Na+] [PRAVASTATIN SODIUM] | 12.65 | 2.41 |
| Nc1ncnc2c1ncn2[C@@H]1O[C@H](CO)[C@@H](O)[C@@H]1O [VIDARABINE] | 17.44 | 6.8 |
| C[C@]12CCC(=O)C=C1CC[C@@H]1[C@@H]2C(=O)C[C@@]2(C)[C@H]1CC[C@]2(O)C(=O)CO [CORTISONE] | 18.73 | 3.83 |
| CC(=O)[C@H]1CC[C@H]2[C@@H]3C[C@H](C)C4=CC(=O)CC[C@]4(C)[C@H]3[C@@H](O)C[C@]12C [MEDRYSONE] | 2.89 | 2.65 |
| CC[C@H](C)C(=O)O[C@H]1CCC=C2C=C[C@H](C)[C@H](CC[C@@H]3C[C@@H](O)CC(=O)O3)[C@H]21 [MEVASTATIN] | -0.69 | 8.43 |
| NS(=O)(=O)c1cc(C(=O)O)c(NCc2ccco2)cc1Cl [FUROSEMIDE] | 14.48 | -0.33 |
| CN(C)CCOC(c1ccc(Cl)cc1)c1ccccn1.O=C(O)/C=C\C(=O)O (centres undefined) [CARBINOXAMINE MALEATE] | 10.84 | 3.54 |
| O=C1CN(/N=C/c2ccc(-c3ccc([N+](=O)[O-])cc3)o2)C(=O)[N-]1.[Na+] [DANTROLENE SODIUM] | 4.1 | -9.64 |
| CC(COc1ccccc1Cc1ccccc1)N1CCCCC1.O=P(O)(O)O (centres undefined) | 12.26 | 7.84 |
| O=C(NCCO[N+](=O)[O-])c1cccnc1 [NICORANDIL] | 13.24 | 8.35 |
| Cc1cccc(C)c1NC(=O)C1CCCCN1C.Cl (centres undefined) [MEPIVACAINE HYDROCHLORIDE] | 10.78 | 6.74 |
| C=C(CC)C(=O)c1ccc(OCC(=O)O)c(Cl)c1Cl [ETHACRYNIC ACID] | 39.53 | 0.95 |
| CCC(C)(C)C(=O)O[C@H]1C[C@@H](C)C=C2C=C[C@H](C)[C@H](CC[C@@H]3C[C@@H](O)CC(=O)O3)[C@H]21 [SIMVASTATIN] |  | 6.01 |
| CN1CCN(C2=Nc3ccccc3Oc3ccc(Cl)cc32)CC1.O=C(O)CCC(=O)O [LOXAPINE SUCCINATE] | 9.14 | 4.68 |
| O=C([O-])Cc1ccccc1Nc1c(Cl)cccc1Cl.[Na+] [DICLOFENAC SODIUM] |  | 7.01 |
| CC(C)(C)NC[C@H](O)COc1nsnc1N1CCOCC1.O=C(O)/C=C\C(=O)O [TIMOLOL MALEATE] | 2.99 | 1.71 |
| O=C1N[C@H](C(=O)O)CS1 [PROCYSTEINE] | 10.52 | 6.28 |
| CC(=O)O.CC(C)C[C@H](NC(=O)[C@@H](COC(C)(C)C)NC(=O)[C@H](Cc1ccc(O)cc1)NC(=O)[C@H](CO)NC(=O)[C@H](Cc1c[nH]c2ccccc12)NC(=O)[C@H](Cc1c[nH]cn1)NC(=O)[C@H]1CCC(=O)N1)C(=O)N[C@H](CCCNC(=N)N)C(=O)N1CCC[C@@H]1C(=O)NNC(N)=O | 9.86 | 5.78 |
| CC(C)c1ccc2oc3nc(N)c(C(=O)O)cc3c(=O)c2c1 [AMLEXANOX] | 16.12 | 0.07 |

| Structure (SMILES) | Inhibition (Staphylococcus aureus) [%] | Inhibition (Escherichia coli) [%] |
| --- | --- | --- |
| CCOC(=O)[C@H](CCc1ccccc1)N[C@@H](C)C(=O)N1[C@H](C(=O)O)C[C@@H]2CCC[C@@H]21 | 17.44 | 1.83 |
| CC(CCCCC(=O)Nc1ccc(C(F)(F)F)cc1)NCCc1c[nH]cn1.O=C(O)/C=C\C(=O)O.O=C(O)/C=C\C(=O)O (centres undefined) | 7.23 | 3.85 |
| CC(=O)O.CNC(=N)NCCC[C@H](N)C(=O)O [TILARGININE ACETATE] | -13.73 | 6.22 |
| Cl.Clc1ccccc1CN1CCc2sccc2C1 [TICLOPIDINE HYDROCHLORIDE] | 6.77 | 1.84 |
| CC(C)NCC(O)COc1ccc(CCOCC2CC2)cc1.Cl (centres undefined) [BETAXOLOL HYDROCHLORIDE] | 7.41 | 0.81 |
| CNCC(O)c1ccc(O)c(O)c1 (centres undefined) [RACEPINEPHRINE] | 9.77 | 2.6 |
| COc1ccc2c(c1)c(CC(=O)O)c(C)n2C(=O)c1ccc(Cl)cc1.O | 8.16 | 7.22 |
| O=C1C(c2c(O)[nH]c3ccccc23)=Nc2ccccc21 | 2.27 | -3.28 |
| Cl.NC[C@H]1CC[C@H](C(=O)Oc2ccc(CCC(=O)O)cc2)CC1 [CETRAXATE HYDROCHLORIDE] | 14.3 | -0.51 |
| CN(C)c1nc(N(C)C)nc(N(C)C)n1 [ALTRETAMINE] | 15.78 | -2.16 |
| CN(C)CCCN1c2ccccc2CCc2ccccc21.Cl [IMIPRAMINE HYDROCHLORIDE] | 8.95 | -1.44 |
| CC(C(O)c1ccc(O)cc1)N1CCC(Cc2ccccc2)CC1.O.O=C(O)C(O)C(O)C(=O)O (centres undefined) | 9.87 | -1.84 |
| Nc1nc(N)nc(-c2cc(Cl)ccc2Cl)n1.O=C(O)/C=C\C(=O)O [IRSOGLADINE MALEATE] | 8.27 | 0.86 |
| C/C=C1/[C@H]2C=C(C)C[C@]1(N)c1ccc(O)nc1C2 | 13.84 | -0.02 |
| CC(=O)CCCCn1c(=O)c2c(ncn2C)n(C)c1=O [PENTOXIFYLLINE] | 15.42 | 2.27 |
| Cc1ccsc1C(=CCCN1CCC[C@@H](C(=O)O)C1)c1sccc1C.Cl [TIAGABINE HYDROCHLORIDE] | 12.29 | -1.1 |
| Nc1ccn([C@H]2CC[C@@H](CO)O2)c(=O)n1 [ZALCITABINE] | 4.24 | -9.44 |
| CN(C)[C@@H]1C(=O)C(C(=O)NCN2CCCC2)=C(O)[C@@]2(O)C(O)=C3C(=O)c4c(O)cccc4[C@@](C)(O)C3CC12 (some centres undefined) | 23.2 | 5.47 |
| CC(C)(C)NCC(O)COc1cccc2c1CC(O)C(O)C2 (centres undefined) [NADOLOL] | 16.27 | 3.67 |
| CC(=CCC1=C(C)C(=O)c2ccccc2C1=O)CCCC(C)CCCC(C)CCCC(C)C (centres undefined) | 7.33 | 5.45 |
| CN1CCN(CCCN2c3ccccc3Sc3ccc(C(F)(F)F)cc32)CC1.Cl.Cl [TRIFLUOPERAZINE HYDROCHLORIDE] | 19.71 | 0.85 |
| CC[C@]1(O)C[C@@H]2CN(CCc3c([nH]c4ccccc34)[C@@](C(=O)OC)(c3cc4c(cc3OC)N(C)[C@H]3[C@@](O)(C(N)=O)[C@H](O)[C@]5(CC)C=CCN6CC[C@]43[C@@H]65)C2)C1.O=S(=O)(O)O [VINDESINE SULFATE] | 2.71 | 3.57 |
| CN1CCN(c2nc3cc(C(F)(F)F)ccc3n3cccc23)CC1.O=C(O)/C=C\C(=O)O.O=C(O)/C=C\C(=O)O | 3.37 | 4.75 |
| CCC1=C(C)CN(C(=O)NCCc2ccc(S(=O)(=O)NC(=O)N[C@H]3CC[C@H](C)CC3)cc2)C1=O [GLIMEPIRIDE] | 15.98 | 1.16 |
| C[C@]12CC[C@@H]3c4ccc(O)cc4CC[C@H]3[C@@H]1CC[C@@H]2O [ESTRADIOL] | 2.2 | -0.2 |
| CC(c1cc2ccccc2s1)N(O)C(N)=O (centres undefined) [ZILEUTON] | -21.42 | 6.17 |
